The subject of one experiment is PRKD3. The following applies: concentration: 1 μM, replicates: in singlicate; n = 1.
Take `CSc1ccc(-c2cc3ncnc(SCC(=O)O)c3s2)cc1`: the “%Inh” value is reported as 9%.
Consider `CCc1nc(-c2cccc(C)c2)c(-c2ccnc(NCc3ccccc3)c2)s1`, for which the “%Inh” value turned out to be 0%.
Consider `COCCNC(=O)c1ccc(-c2cc(C(=O)NC3CC3)cc(F)c2C)cc1` [GW868318], for which the “%Inh” value amounted to 0%.
Same read-out and setting: the result for `COc1ccc(COc2cc(-n3cnc4ccccc43)sc2C(N)=O)cc1` [GSK1024304] reads 3%; that for `COc1cc2ncn(-c3cc(OCc4sccc4Cl)c(C(N)=O)s3)c2cc1OC` [GSK448459], 0%; that for `O=C(NCCNc1ccnc(Nc2ccc(F)cc2)n1)c1cc2ccccc2s1` [GSK1379874], 0%.
For `Cc1cccc(-c2nc(Nc3ccc4ncsc4c3)c3ccccc3n2)n1` [GW867588], the “%Inh” value is recorded as 66%.
In the case of `c1ccc(-c2n[nH]cc2-c2ccnc3ccccc23)nc1` [GW271431], the “%Inh” value is reported as 38%.
Still for that read-out and setting: the result for `O=C(NCCNc1ccnc(Nc2ccc(F)cc2)n1)Nc1ccccc1F` [GSK1379880] reads 0%.
For `Cc1nnc(-c2ccc3occ(-c4ccc(C(C)O)cc4)c3c2)o1` (stereo not shown), the “%Inh” value is reported as 0%.
For the compound `NS(=O)(=O)c1cccc(-c2ccc3nccc(-c4cccc(S(N)(=O)=O)c4)c3c2)c1` [GW867253], the “%Inh” value is recorded as 0%.
Consider `CCCCCc1nc2c(N)ncnc2n1CCCCC` [SKF-97255], for which the “%Inh” value is recorded as 0%.
Consider `Cl.Oc1cccc(Nc2ccnc3cc(-c4ccncc4)ccc23)c1` [GW494601], for which the “%Inh” value amounted to 17%.
As for `Fc1ccc(-c2ncn(CCCN3CCOCC3)c2-c2cccnc2)cc1` [SB-211743], the “%Inh” value worked out at 0%.
As to `Cc1ccc(C(=O)NCC(N)=O)cc1-n1c(C)cc(OCc2ccc(F)cc2F)c(Br)c1=O`, the “%Inh” value is reported as 15%.
Regarding `NS(=O)(=O)CCc1cccc(Nc2nccc(-c3c(-c4cccc(NC(=O)c5c(F)cccc5F)c4)nn4ccccc34)n2)c1` [GSK336735], the “%Inh” value came out at 56%.
On the same count and under the same terms, the result for `COC(=O)Nc1nc2cc(Oc3ccc(NC(=O)Nc4cc(F)ccc4F)cc3)ccc2[nH]1.Cl` [GW701424] reads 6%; that for `Cc1cn2c(=O)cc(N3CCOCC3)nc2n1Cc1cccc(Cl)c1Cl` [GSK2334006], 18%; that for `N#Cc1c(N2CCOCC2)sc(-c2ccn[nH]2)c1-c1ccc(Cl)cc1`, 16%.
In the case of `Cc1cccc(Cn2ccn3c(=O)cc(N4CCOCC4)nc23)c1` [GSK2297542], the “%Inh” value is recorded as 24%.
For the compound `COc1ccc(CNC(=O)NC2CCN(c3ccnc(Nc4ccc(OC)cc4)n3)C2)cc1` (stereo not shown) [GSK1379727], the “%Inh” value was determined as 0%.
On to `c1ccc(-c2cc(-c3c[nH]nc3-c3ccccn3)ccn2)cc1` [GW576604], for which the “%Inh” value was found to be 50%.
Turning to `COc1cc2c(cc1OCCN1CCN(C)CC1)ncc1c3ccc(C#N)cc3[nH]c21`, the “%Inh” value was determined as 10%.
Regarding `COc1ccc(Nc2nccc(N3CCC(NC(=O)Nc4cccc(C(C)=O)c4)C3)n2)cc1` (stereo not shown) [GSK1379731], the “%Inh” value was 7%.
Regarding `Cc1ccc(NC(=O)c2ccnc(N3CCN(C)CC3)c2)cc1-c1ccc(C(=O)NCC2CC2)cc1` [GW775604], the “%Inh” value came to 0%.
For the compound `Cc1c(Cn2c(C)nn3c(=O)cc(N4CCOC(C)C4)nc23)cccc1C(F)(F)F` (stereo not shown) [GSK2344444], the “%Inh” value stood at 22%.
Turning to `O=C(NCCCN1CCOCC1)c1cccc(Nc2nccc(Nc3ccc(Oc4ccccc4)cc3)n2)c1` [GW663929], the “%Inh” value worked out at 17%.
On to `Nc1nc(-c2ccc3c(N)n[nH]c3c2)cc(N2CCCC2)n1` [GSK2227430], for which the “%Inh” value worked out at 13%.
On to `Nc1nccc(-c2c(-c3ccc(F)cc3)ncn2C2CCN(CC(F)(F)F)CC2)n1` [SB-236560], for which the “%Inh” value turned out to be 0%.
With `COc1ccc(S(=O)(=O)NC2CCN(c3cc(C)nc(Nc4cccc(C#N)c4)n3)CC2)cc1.O=C(O)C(F)(F)F` [GSK1653539], the “%Inh” value came out at 48%.
As to `CN(C1=C(c2ccccc2)C(=O)NC1=O)c1ccccc1` [SB-334860], the “%Inh” value turned out to be 25%.
On to `CC(C)(CN)c1nc(-c2ccc(Cl)c(O)c2)c(-c2ccncc2)[nH]1.O=C(O)C(F)(F)F` [SB-477794], for which the “%Inh” value is 100%.
As to `CN1c2ccc(CNc3ccc(F)cc3)cc2-c2c(cnn2C)S1(=O)=O`, the “%Inh” value was determined as 0%.
The same measure, in the same setting: the result for `COc1cc(Nc2nccc(N3CCC(NC(=O)c4cccc(NC(C)=O)c4)C3)n2)cc(OC)c1OC` (stereo not shown) [GSK1379754] reads 0%.

A further experiment relates to PRKG1. The following applies: concentration: 1 μM, replicates: in singlicate; n = 1.
For `CSc1ccc(-c2cc3ncnc(SCC(=O)O)c3s2)cc1`, the “%Inh” value was 0%.
On to `CCc1nc(-c2cccc(C)c2)c(-c2ccnc(NCc3ccccc3)c2)s1`, for which the “%Inh” value is given as 0%.
Turning to `COCCNC(=O)c1ccc(-c2cc(C(=O)NC3CC3)cc(F)c2C)cc1` [GW868318], the “%Inh” value is recorded as 7%.
In the case of `COc1ccc(COc2cc(-n3cnc4ccccc43)sc2C(N)=O)cc1` [GSK1024304], the “%Inh” value came to 0%.
For the compound `COc1cc2ncn(-c3cc(OCc4sccc4Cl)c(C(N)=O)s3)c2cc1OC` [GSK448459], the “%Inh” value came to 14%.
For the compound `O=C(NCCNc1ccnc(Nc2ccc(F)cc2)n1)c1cc2ccccc2s1` [GSK1379874], the “%Inh” value was 0%.
Consider `Cc1cccc(-c2nc(Nc3ccc4ncsc4c3)c3ccccc3n2)n1` [GW867588], for which the “%Inh” value is given as 0%.
The same measure, in the same setting: the result for `c1ccc(-c2n[nH]cc2-c2ccnc3ccccc23)nc1` [GW271431] reads 0%; that for `O=C(NCCNc1ccnc(Nc2ccc(F)cc2)n1)Nc1ccccc1F` [GSK1379880], 0%.
For `Cc1nnc(-c2ccc3occ(-c4ccc(C(C)O)cc4)c3c2)o1` (stereo not shown), the “%Inh” value amounted to 10%.
Consider `NS(=O)(=O)c1cccc(-c2ccc3nccc(-c4cccc(S(N)(=O)=O)c4)c3c2)c1` [GW867253], for which the “%Inh” value is 28%.
Consider `CCCCCc1nc2c(N)ncnc2n1CCCCC` [SKF-97255], for which the “%Inh” value is given as 0%.
Take `Cl.Oc1cccc(Nc2ccnc3cc(-c4ccncc4)ccc23)c1` [GW494601]: the “%Inh” value was found to be 0%.
Take `Fc1ccc(-c2ncn(CCCN3CCOCC3)c2-c2cccnc2)cc1` [SB-211743]: the “%Inh” value was determined as 35%.
Turning to `Cc1ccc(C(=O)NCC(N)=O)cc1-n1c(C)cc(OCc2ccc(F)cc2F)c(Br)c1=O`, the “%Inh” value is given as 0%.
Turning to `NS(=O)(=O)CCc1cccc(Nc2nccc(-c3c(-c4cccc(NC(=O)c5c(F)cccc5F)c4)nn4ccccc34)n2)c1` [GSK336735], the “%Inh” value stood at 2%.
Consider `COC(=O)Nc1nc2cc(Oc3ccc(NC(=O)Nc4cc(F)ccc4F)cc3)ccc2[nH]1.Cl` [GW701424], for which the “%Inh” value was found to be 0%.
With `Cc1cn2c(=O)cc(N3CCOCC3)nc2n1Cc1cccc(Cl)c1Cl` [GSK2334006], the “%Inh” value turned out to be 0%.
On to `N#Cc1c(N2CCOCC2)sc(-c2ccn[nH]2)c1-c1ccc(Cl)cc1`, for which the “%Inh” value amounted to 0%.
On the same count and under the same terms, the result for `Cc1cccc(Cn2ccn3c(=O)cc(N4CCOCC4)nc23)c1` [GSK2297542] reads 0%; that for `COc1ccc(CNC(=O)NC2CCN(c3ccnc(Nc4ccc(OC)cc4)n3)C2)cc1` (stereo not shown) [GSK1379727], 0%.
The same measure, in the same setting: the result for `c1ccc(-c2cc(-c3c[nH]nc3-c3ccccn3)ccn2)cc1` [GW576604] reads 0%; that for `COc1cc2c(cc1OCCN1CCN(C)CC1)ncc1c3ccc(C#N)cc3[nH]c21`, 0%.
For the compound `COc1ccc(Nc2nccc(N3CCC(NC(=O)Nc4cccc(C(C)=O)c4)C3)n2)cc1` (stereo not shown) [GSK1379731], the “%Inh” value was found to be 0%.
As to `Cc1ccc(NC(=O)c2ccnc(N3CCN(C)CC3)c2)cc1-c1ccc(C(=O)NCC2CC2)cc1` [GW775604], the “%Inh” value was 0%.
Regarding `Cc1c(Cn2c(C)nn3c(=O)cc(N4CCOC(C)C4)nc23)cccc1C(F)(F)F` (stereo not shown) [GSK2344444], the “%Inh” value was determined as 14%.
On the same count and under the same terms, the result for `O=C(NCCCN1CCOCC1)c1cccc(Nc2nccc(Nc3ccc(Oc4ccccc4)cc3)n2)c1` [GW663929] reads 0%.
Same read-out and setting: the result for `Nc1nc(-c2ccc3c(N)n[nH]c3c2)cc(N2CCCC2)n1` [GSK2227430] reads 0%; that for `Nc1nccc(-c2c(-c3ccc(F)cc3)ncn2C2CCN(CC(F)(F)F)CC2)n1` [SB-236560], 0%; that for `COc1ccc(S(=O)(=O)NC2CCN(c3cc(C)nc(Nc4cccc(C#N)c4)n3)CC2)cc1.O=C(O)C(F)(F)F` [GSK1653539], 0%.
Take `CN(C1=C(c2ccccc2)C(=O)NC1=O)c1ccccc1` [SB-334860]: the “%Inh” value is reported as 0%.
On to `CN1c2ccc(CNc3ccc(F)cc3)cc2-c2c(cnn2C)S1(=O)=O`, for which the “%Inh” value worked out at 0%.
In the case of `COc1cc(Nc2nccc(N3CCC(NC(=O)c4cccc(NC(C)=O)c4)C3)n2)cc(OC)c1OC` (stereo not shown) [GSK1379754], the “%Inh” value came out at 15%.

These data come from PMC5540273 (PLoS ONE, 2017).
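Note: KINOMEscan kinase panel screen.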
